From PubChem BioAssay
RAD54 branch – inhibitors of human RAD54 branch migration, primary screen, biochemical, fluorescence, single point. RAD54 Holliday junction branch migration, FAM/BHQ fluorescence. inhibition, % at 10.4 µM. hit rate 0.14% among 360,000. AID 602329, 2012;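 active = mean normalized replicate activity at least 40 and at least half of replicates scoring 40 or more; inconclusive = only one of the two criteria met; inactive = mean below 40 and under half of replicates reaching 40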;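 note: inhibitors cause a drop in the FAM fluorescence signal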
Target sequence (Q92698 whole entry, looked up): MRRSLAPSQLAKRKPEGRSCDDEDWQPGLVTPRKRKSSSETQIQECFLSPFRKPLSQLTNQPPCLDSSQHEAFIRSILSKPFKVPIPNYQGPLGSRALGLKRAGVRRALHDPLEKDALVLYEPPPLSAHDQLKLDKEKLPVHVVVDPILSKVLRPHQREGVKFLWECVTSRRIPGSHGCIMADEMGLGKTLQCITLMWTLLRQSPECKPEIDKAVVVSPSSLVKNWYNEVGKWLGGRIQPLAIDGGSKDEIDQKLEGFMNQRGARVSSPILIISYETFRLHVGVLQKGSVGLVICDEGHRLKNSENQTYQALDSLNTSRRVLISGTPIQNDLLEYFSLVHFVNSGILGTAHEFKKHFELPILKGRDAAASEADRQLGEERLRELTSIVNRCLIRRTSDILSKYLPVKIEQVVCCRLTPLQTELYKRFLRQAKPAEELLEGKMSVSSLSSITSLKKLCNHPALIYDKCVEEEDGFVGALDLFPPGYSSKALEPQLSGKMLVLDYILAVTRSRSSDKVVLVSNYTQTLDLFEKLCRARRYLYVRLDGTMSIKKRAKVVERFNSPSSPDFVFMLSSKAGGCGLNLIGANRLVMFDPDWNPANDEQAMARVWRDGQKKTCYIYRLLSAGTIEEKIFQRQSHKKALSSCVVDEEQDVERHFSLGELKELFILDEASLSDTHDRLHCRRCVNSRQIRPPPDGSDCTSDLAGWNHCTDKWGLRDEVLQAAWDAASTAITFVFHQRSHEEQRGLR
EWS-Fli inh – EWS/Fli-driven NR0B1 reporter inhibitors, primary screen, A673 cells, NR0B1 luciferase, luminescence, MLPCN library; viability-normalised; inhibition, % at 12.6 µM; hit rate 0.67% among 350,000; AID 651661, 2012;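 active = mean inhibition of at least 50% after viability correction, with every replicate also passing that limit; inconclusive = mean reaches 50% but only one of two replicates passes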;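 note: firefly luciferase signal divided by Alamar Blue viability fluorescence both relative to DMSO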
GSIS activator – GLuc luminescence reporter in INS-1E cells, primary screen for activators of glucose-dependent secretion of insulin; hit rate 0.61% among 370,000; INS-1E GLuc reporter insulin secretion, 2-3 h; activation, % at 16.6 µM;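 active = lowest replicate activation of at least 40%, so every replicate reaches that level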
RAD52 anneal inh – RAD52 DNA annealing inhibitors, primary screen, biochemical, FRET, single point, set 2. DNA repair protein RAD52 homolog (Homo sapiens), P43351. recombinant RAD52 DNA annealing, FRET fluorescence. inhibition, % at 18.7 µM. hit rate 0.46% among 360,000. AID 651710, 2012;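 active = every replicate showing at least 50% inhibition; inconclusive = mean inhibition at least 50% but not in every replicate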
LGR2 antag – inhibitors of bursicon-induced LGR2 CRE-luciferase signal, primary screen, cell-based, HEK293, CRE-luciferase reporter, bursicon stimulation | inhibition, % at 9.99 µM | AID 720647, 2013 | bursicon-stimulated, 4 h | hit rate 0.35% among 380,000;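 active = drop in luminescence signal, shown as inhibition above about 50% in the replicate tests, limit read from the data, passing the limit was not always enough; inconclusive = probably only some replicates passing the limit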;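 note: agonist challenge used bursicon conditioned medium at about half maximal strength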
F508del corr – F508del CFTR correction, initial screen, CFBE line, single point; CFBE cells, YFP halide quenching; stimulated with forskolin plus potentiator P3; % fluorescence drop versus neutral controls; activity (quench increase), % at 7.58 µM; hit rate 0.36% among 350,000;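 active = mean added fluorescence quench of at least 8% versus neutral control, with both replicates also reaching 8%; inconclusive = only one of the mean or replicate conditions met; inactive = mean below 8% and not both replicates reaching 8%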;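 note: cells transiently co-express mutant CFTR-F508del with the halide-sensitive YFP; corrector assay measuring rescue of mutant channel to the surface after 24 h compound exposure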
A number is an active result; n = inactive; u = inconclusive; x = not tested or not shown. Most compounds without a hit are left out; they make up all but 1.8% or so of the library.

SMILES	RAD54 branch	EWS-Fli inh	GSIS activator	RAD52 anneal inh	LGR2 antag	F508del corr
CC1=C(C(=O)N2CCCCCC2)CC(CC(=O)NCCCN(C)C)C(=O)N1CCCN1CCCC1=O (stereo not drawn)	x	n	n	n	n	n
COc1ccc(NC(=O)CC(c2ccc(F)cc2)c2ccc(OC(C)C)cc2)cc1 (stereo not drawn)	x	n	x	n	x	x
Cc1ccc(CN2C(=O)N/C(=C\c3ccc(N4CCOCC4)cc3)C2=O)cc1	x	x	n	x	n	x
CCNC(=O)[C@@H]1[C@@H](CO)[C@@H]2Cn3c(ccc(-c4ccccc4F)c3=O)[C@H]1N2C(=O)CC	n	n	n	100.9	n	n
CCC(C)c1ccc(NC(=S)NCCn2cc(Br)cn2)cc1 (stereo not drawn)	n	n	n	n	n	n
CN1CCN(c2nc(-c3ccccc3)ncc2S(C)(=O)=O)CC1	n	n	n	n	n	n
C=CS(=O)(=O)c1ccc(Oc2ccc(S(=O)(=O)C=C)cc2)cc1	x	52.6	83.0	n	101.6	x
C[C@@H]1CN([C@H](C)CO)S(=O)(=O)c2ccc(C#Cc3cccc(F)c3)cc2O[C@@H]1CN(C)CC1CC1	n	n	n	59	n	n
COc1ccc(S(=O)(=O)NCc2ccccn2)cc1NC(=O)c1ccc(Cl)cc1	n	n	n	n	n	n
CC(C)CC#Cc1ccc2c(c1)O[C@H](CN(C)Cc1cccc(F)c1)[C@@H](C)CN([C@@H](C)CO)S2(=O)=O	n	62	n	n	n	n
CCOC(=O)C1CCCN(C(=O)C2COc3ccccc3O2)C1 (stereo not drawn)	n	n	42	n	n	n
CCOc1ccccc1C1C2=C(COC2=O)Nc2cc3c(cc21)OCO3 (stereo not drawn)	x	n	n	n	n	n
O=C(CN1C(=O)c2ccccc2S1(=O)=O)N1CCN(c2ccccc2F)CC1	n	x	x	x	x	x
CCCNC(=O)c1nnsc1S(=O)(=O)c1ccc(Cl)cc1	x	n	65.0	n	96.2	n
COc1ccc(/C=C/C(=O)OCC(=O)N2c3ccccc3CC2C)c(OC)c1 (stereo not drawn)	n	n	n	n	n	n
COc1ccc(-c2nnc3sc(-c4ccco4)nn23)cc1OC	n	x	59	x	x	x
O=C(CCc1ccccc1)NC1(Cc2ccccc2)CCN(CCc2cccs2)C1=O (stereo not drawn)	n	n	n	n	n	n
CCN(CC)CCn1c(SCC(=O)Nc2cccc(OC)c2)nc2c(sc3ccccc32)c1=O	x	n	n	n	n	n
CCCNC(=O)C[C@@H]1CC[C@@H]2[C@@H](COc3ccc(NC(=O)c4cc(C)on4)cc3C(=O)N2C)O1	n	n	n	n	n	n
COc1cccc(CNc2ncn[nH]2)c1OCc1ccc(F)cc1	x	n	n	n	n	n
O=C(/C=C/c1ccccc1)NCCc1ccc2c(c1)OCCO2	x	n	n	n	n	x
O=C(Oc1cc(=O)oc2c1c(=O)n1c3c(cccc23)CC1)c1ccccc1	x	n	n	n	n	n
O=C(CCl)N1CCN(S(=O)(=O)c2ccc3ccccc3c2)CC1	n	60	n	n	n	n
COc1ccccc1NC(=O)N[C@@H]1CC[C@H](CC(=O)NCc2ccc(Cl)c(Cl)c2)O[C@@H]1CO	n	x	n	n	n	n
CCc1c(C(=O)Nc2ncn(Cc3cccc(C)c3)n2)csc1C	x	x	n	x	x	x
SMILES	RAD54 branch	EWS-Fli inh	GSIS activator	RAD52 anneal inh	LGR2 antag	F508del corr
O=C(Nc1ccccc1F)N1CCCCN2[C@H](CO)[C@@H](c3ccc(C4=CCCC4)cc3)[C@@H]2C1	n	n	n	x	n	n
CN(CC(=O)Nc1cccc(F)c1)C(=O)c1ccc(OCc2ccccc2)cc1	n	n	n	n	n	n
COC(=O)C1=C(C)N(Cc2cccc(C(F)(F)F)c2)C(=NCc2ccccc2C(F)(F)F)NC1c1cccc(F)c1 (stereo not drawn)	x	n	166.4	n	n	n
COc1ccc(/C=N/NC(=O)Cn2nnc3ccccc32)cc1OC	x	n	70	n	n	x
C=CC[C@H](CC(=O)NCCO)C(=O)NC[C@H](OC(=O)[C@@H](CC=C)Cc1ccc(F)cc1)c1ccccc1	n	n	n	n	n	n
C[C@@H]1CCCCO[C@H](CN(C)Cc2ccc3c(c2)OCO3)[C@H](C)CN([C@H](C)CO)C(=O)c2cc(NC(=O)Nc3cccc4ccccc34)ccc2O1	n	n	n	x	n	n
COc1ccc(C(=O)Nc2nc3ccccc3[nH]2)cc1	n	75.9	n	n	89.7	n
CCOc1cccc(-c2cnc3cccnn23)c1	n	n	n	n	n	n
CCNc1nc(NC(C)C)nc(N(C)C#N)n1	n	n	58	n	n	n
CC1CCN(C(=O)C2COc3ccccc3O2)CC1 (stereo not drawn)	n	n	n	n	n	16
Cc1cccc(C)c1OCC(=O)OCC(=O)Nc1ccc(Cl)cn1	n	n	n	n	n	22.7
CCN(CC)c1ccc(/C=N/NC(=O)c2ccco2)cc1	n	x	n	x	n	x
CC(=O)OCCNc1cc(Sc2nc3ccccc3[nH]2)c2nonc2c1[N+](=O)[O-]	x	x	121.2	x	u	x
COc1ccc(CN(C)C[C@H]2OCCCC[C@@H](C)Oc3ccc(NC(=O)Nc4cccc5ccccc45)cc3C(=O)N([C@H](C)CO)C[C@H]2C)cc1	n	71.8	n	n	n	n
COc1ccc(CCNC(=O)COC(=O)c2ccccc2NCCO)cc1OC	n	n	83	n	n	n
O=C(C[C@@H]1CC[C@H]2[C@@H](COC[C@@H](O)CN2CC2CCCCC2)O1)NCc1ccc(F)cc1	n	70	n	n	n	n
COc1cc(C(=O)Nc2ccc3c(c2)CCN3C(C)=O)cc(OC)c1OC	x	66.9	n	n	n	11.5
C[C@H]1CN([C@@H](C)CO)C(=O)c2cccc(NC(=O)Nc3ccc4c(c3)OCO4)c2O[C@@H]1CN(C)S(=O)(=O)c1ccc(Cl)cc1	n	n	n	n	n	n
O=C(CCN1CCOCC1)c1ccccc1	x	n	105	n	n	n
Cc1ccc(C(=O)/C=C/c2cn(CN3CCN(C)CC3)c3ccccc23)cc1	n	x	n	x	n	x
COc1ccccc1/C=C/C(=O)OCC(=O)NCc1ccc2c(c1)OCO2	n	n	n	n	n	n
CC[n+]1c(/C=C/c2c[nH]c3ccccc23)ccc2cc(C)ccc21	x	n	n	n	107.8	n
O=C(NCCc1ccccc1)c1cc(-c2ccc3c(c2)OCO3)on1	n	x	44.4	x	n	x
COc1ccc2c(c1)[C@@]1(OCCC=C[C@H]1C)C(=O)N2CC1CC1	x	n	53	n	n	n
Cc1cnc(NC(=O)CSCc2c(C)noc2C)s1	n	n	n	n	n	n
Cc1ccc2sc(N3CCN(C(=O)c4ccc([N+](=O)[O-])o4)CC3)nc2c1C	n	n	87.4	n	n	n
CN1C(=O)/C(=C/c2ccc3c(c2)OCO3)N=C1c1ccccc1	x	x	40	x	n	x
O=c1cc(-c2cccc(Br)c2)nc(-c2ccccc2F)o1	x	x	46.4	x	n	x
COc1ccc(NC(C)=O)cc1S(=O)(=O)Nc1cccc(S(=O)(=O)NC2=NCCC2)c1	n	n	n	n	n	n
